Experimental findings from PubChem BioAssay (EPA / NIEHS) are described below.

Activity calls are given as the source filed them. Rule for the calls: active = hit-call score of the fitted dose curve at least 0.9, where 1 is the maximum; inactive = score below 0.9.

Read-out in assay [1]: Interleukin-6 (IL6), IL6 (gene 3569)
In words: BSK_CASM3C_IL6: BioMAP Diversity Plus: CASM3C Assay for Interleukin-6 (IL6) Biomarker Activity for (AID 2283040). The conditions noted are these: primary human coronary artery smooth muscle cells; actives raise or lower the signal.

Read-out in assay [2]: Tissue plasminogen activator (tPA), PLAT (gene 5327)
In words: BSK_BE3C_tPA: BioMAP Diversity Plus: BE3C Assay for Tissue plasminogen activator (tPA) Biomarker Activity (AID 2283041).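 Note: tPA level quantified by ELISA one day after compound addition.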 The settings on record: primary human bronchial epithelial cells; actives raise or lower the signal. In short, it runs like this:
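Bidirectional curve fitting relative to DMSO defined activity, with tPA detected by ELISA in chemically treated human bronchial epithelial primary cells at 24 hours.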

Read-out in assay [3]: Interleukin-8 (IL8), CXCL8 (gene 3576)
Nature of the assay: BSK_CASM3C_IL8: BioMAP Diversity Plus: CASM3C Assay for Interleukin-8 (IL8) Biomarker Activity (AID 2283042).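 Note: IL-8 protein level quantified by ELISA.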 The conditions noted are these: primary human coronary artery smooth muscle cells; actives raise or lower the signal.

Read-out in assay [4]: Human Leukocyte Antigen - DR isotype (HLADR), HLA-DRA (gene 3122)
In words: BSK_CASM3C_HLADR: BioMAP Diversity Plus: CASM3C Assay for Human Leukocyte Antigen - DR isotype (HLADR) Biomarker Activity (AID 2283043).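 Note: cell-surface HLA-DR protein level quantified by ELISA.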 The settings on record: primary human coronary artery smooth muscle cells; actives raise or lower the signal.

Read-out in assay [5]: Macrophage colony-stimulating factor (MCSF), CSF1 (gene 1435)
Nature of the assay: BSK_CASM3C_MCSF: BioMAP Diversity Plus: CASM3C Assay for Macrophage colony-stimulating factor (MCSF) Biomarker Activity (AID 2283044).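 Note: M-CSF protein amount quantified by ELISA after 24 h exposure.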 The settings on record: primary human coronary artery smooth muscle cells; actives raise or lower the signal.

Read-out in assay [6]: Low-density lipoprotein receptor (LDLR), LDLR (gene 3949)
Nature of the assay: BSK_CASM3C_LDLR: BioMAP Diversity Plus: CASM3C Assay for Low-density lipoprotein receptor (LDLR) Biomarker Activity (AID 2283045).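 Note: LDLR protein level on the cell surface quantified by ELISA.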 The conditions noted are these: primary human coronary artery smooth muscle cells; actives raise or lower the signal.

Read-out in assay [7]: Monocyte Chemoattractant Protein-1 (MCP1), CCL2 (gene 6347)
In words: BSK_CASM3C_MCP1: BioMAP Diversity Plus: CASM3C Assay for Monocyte Chemoattractant Protein-1 (MCP1) Biomarker Activity (AID 2283046).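 Note: MCP-1 level quantified by ELISA 24 h after dosing.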 The conditions noted are these: primary human coronary artery smooth muscle cells; actives raise or lower the signal.

A short description of assay [8]: BSK_CASM3C_Proliferation: Cell Proliferation Assessment in the BioMAP Diversity Plus: CASM3C Assay (AID 2283047).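 Note: sulforhodamine B total protein stain as relative cell number at 560 nm; sub-confluent cells exposed 48 h before staining; fitted both ways against DMSO so gain or loss of cell number.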 The conditions noted are these: primary human coronary artery smooth muscle cells.
Read-out in assay [9]: Monokine induced gamma interferon (MIG), CXCL9 (gene 4283)
In words: BSK_CASM3C_MIG: BioMAP Diversity Plus: CASM3C Assay for Monokine induced gamma interferon (MIG) Biomarker Activity (AID 2283048).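 Note: MIG protein level measured by ELISA.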 The conditions noted are these: primary human coronary artery smooth muscle cells; actives raise or lower the signal.

Read-out in assay [10]: serum amyloid A (SAA), SAA1 (gene 6288)
Nature of the assay: BSK_CASM3C_SAA: BioMAP Diversity Plus: CASM3C Assay for serum amyloid A (SAA) Biomarker Activity (AID 2283049).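 Note: SAA protein level quantified by ELISA.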 The settings on record: primary human coronary artery smooth muscle cells; actives raise or lower the signal.

Assay [11] can be described thus: BSK_CASM3C_SRB: Viability Assessment in the BioMAP Diversity Plus: CASM3C Assay (AID 2283050).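 Note: total protein by SRB staining as cytotoxicity measure in parallel cultures; cells exposed to compound for 24 h.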 The settings on record: primary human coronary artery smooth muscle cells.
Read-out in assay [12]: Thrombomodulin, THBD (gene 7056)
In words: BSK_CASM3C_Thrombomodulin: BioMAP Diversity Plus: CASM3C Assay for Thrombomodulin Biomarker Activity (AID 2283051).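 Note: thrombomodulin protein level measured by ELISA 24 h after dosing.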 The settings on record: primary human coronary artery smooth muscle cells; actives raise or lower the signal.

Read-out in assay [13]: Tissue Factor, F3 (gene 2152)
Nature of the assay: BSK_CASM3C_TissueFactor: BioMAP Diversity Plus: CASM3C Assay for Tissue Factor Biomarker Activity (AID 2283052).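 Note: cell surface tissue factor protein level read by ELISA.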 The conditions noted are these: primary human coronary artery smooth muscle cells; actives raise or lower the signal.

Read-out in assay [14]: Interferon-gamma inducible Protein 10 (IP10), CXCL10 (gene 3627)
In words: BSK_hDFCGF_IP10: BioMAP Diversity Plus: hDFCGF Assay for Interferon-gamma inducible Protein 10 (IP10) Biomarker Activity (AID 2283053). The conditions noted are these: primary human foreskin fibroblasts; actives raise or lower the signal. In short, it runs like this:
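IP-10 levels, quantified by ELISA, are taken from human foreskin fibroblast cultures 24 h after chemical treatment, with DMSO serving as negative control and baseline for bidirectional analysis.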

Read-out in assay [15]: Urokinase-type plasminogen activator receptor (uPAR), PLAUR (gene 5329)
Nature of the assay: BSK_CASM3C_uPAR: BioMAP Diversity Plus: CASM3C Assay for Urokinase-type plasminogen activator receptor (uPAR) Biomarker Activity (AID 2283054).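 Note: cell-surface uPAR protein level quantified by ELISA.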 The conditions noted are these: primary human coronary artery smooth muscle cells; actives raise or lower the signal.

Read-out in assay [16]: Vascular cell adhesion molecule 1 (VCAM1), VCAM1 (gene 7412)
Nature of the assay: BSK_CASM3C_VCAM1: BioMAP Diversity Plus: CASM3C Assay for Vascular cell adhesion molecule 1 (VCAM1) Biomarker Activity (AID 2283055).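 Note: VCAM-1 protein level quantified by ELISA on the cells.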 The settings on record: primary human coronary artery smooth muscle cells; actives raise or lower the signal.

Read-out in assay [17]: Collagen III, COL3A1 (gene 1281)
In words: BSK_hDFCGF_CollagenIII: BioMAP Diversity Plus: hDFCGF Assay for Collagen III Biomarker Activity (AID 2283056). The settings on record: primary human foreskin fibroblasts; actives raise or lower the signal. The method, boiled down: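 Cells: human foreskin fibroblasts, primary. Dosing followed by 24 h incubation, then ELISA for collagen III. Both increases and decreases scored relative to DMSO.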

Read-out in assay [18]: Epidermal growth factor receptor (EGFR), EGFR (gene 1956)
Nature of the assay: BSK_hDFCGF_EGFR: BioMAP Diversity Plus: hDFCGF Assay for Epidermal growth factor receptor (EGFR) Biomarker Activity (AID 2283057). The conditions noted are these: primary human foreskin fibroblasts; actives raise or lower the signal. In short, it runs like this:
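Measured by ELISA: EGFR levels on primary human foreskin fibroblasts 24 h after chemical treatment, analysed relative to DMSO with bidirectional fitting.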

Read-out in assay [19]: Interleukin-8 (IL8), CXCL8 (gene 3576)
Nature of the assay: BSK_hDFCGF_IL8: BioMAP Diversity Plus: hDFCGF Assay for Interleukin-8 (IL8) Biomarker Activity (AID 2283058). The settings on record: primary human foreskin fibroblasts; actives raise or lower the signal. The method, boiled down: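 IL-8 levels from compound-treated primary human fibroblasts were read by ELISA at 24 h, with DMSO serving as baseline for bidirectional fitting.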

Assay [20] is described as follows: BSK_hDFCGF_Proliferation: Cell Proliferation Assessment in the BioMAP Diversity Plus: hDFCGF Assay (AID 2283059).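 Note: curves fitted for both rise and fall of signal versus DMSO baseline.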 The settings on record: primary human foreskin fibroblasts. In short, it runs like this:
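Steps: dose primary human dermal fibroblasts (foreskin); […] fix in 10% TCA; stain with 0.1% SRB; read 560 nm; fit gain or loss of signal against DMSO.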

As to `O=S(=O)(O)C(F)(F)C(F)(F)C(F)(F)C(F)(F)C(F)(F)C(F)(F)C(F)(F)F`, the outcome in assay [1], in [2], in [3], in assay [4], in assay [5] and in assay [6] was inactive. For the same compound, the result in assay [7], in [8], in assay [9], in assay [10], in assay [11] and in [12] was inactive. The outcome in [13], in assay [14], in [15], in [16], in [17] and in [18] was inactive. Moreover, the outcome in assay [19] and in assay [20] was inactive.

Regarding `C=CC(F)(F)C(F)(F)C(F)(F)C(F)(F)C(F)(F)C(F)(F)C(F)(F)C(F)(F)C=C`, the outcome in [1], in assay [2], in [3], in [4], in [5] and in assay [6] was inactive. The outcome in assay [7], in assay [8], in assay [9], in [10], in assay [11] and in [12] was inactive. Moreover, the result in assay [13], in assay [14], in assay [15], in [16], in [17] and in assay [18] was inactive. For the same compound, the result in [19] and in assay [20] was inactive.

The term AC50 denotes the concentration at which the activity in the assay is half-maximal. `Nc1ccc([N+](=O)[O-])cc1O`: the result in [1], in [2], in assay [3], in assay [4], in assay [5] and in [6] was inactive. The result in assay [7], in assay [8], in [9], in [10], in assay [11] and in assay [13] was inactive. The result in [14], in assay [15], in [16], in assay [17], in assay [18] and in [19] was inactive. The half-maximal activity concentration (AC50) in assay [12] was 20 µM (active); in assay [20] it was 11.1 µM (active).

Consider `CCc1c(Br)c(Br)c(Br)c(Br)c1Br`, for which the result in assay [1], in assay [2], in assay [3], in assay [4], in [5] and in assay [6] was inactive. Moreover, the outcome in [7], in assay [8], in [9], in assay [10], in [11] and in [12] was inactive. For the same compound, the result in [14], in assay [15], in assay [16], in assay [17], in assay [18] and in assay [19] was inactive. Besides, the outcome in assay [20] was inactive. In assay [13], the AC50 is 4.48 µM (active).

Turning to `O[Si](c1ccccc1)(c1ccccc1)c1ccccc1`, the outcome in assay [1], in assay [2], in [3], in [4], in [5] and in assay [6] was inactive. Moreover, the outcome in [7], in assay [9], in assay [10], in assay [11], in assay [12] and in assay [13] was inactive. Also, the result in [14], in assay [15], in assay [16], in [18] and in assay [19] was inactive. The results for the AC50 in [8], in [17] and in assay [20] were 20 µM (active), 7.56 µM (active) and 20 µM (active), respectively.

Take `CO[Si](OC)(c1ccccc1)c1ccccc1`: the half-maximal activity concentration (AC50) was 31.5 µM (active) in assay [1]; 39.1 µM (active) in assay [4]; 33.2 µM (active) in assay [5]; 30.8 µM (active) in assay [6]; 36.7 µM (active) in [7]; 34.2 µM (active) in [8]. Further, the AC50 in assay [10] was 30.9 µM (active); in assay [11] it was 31.1 µM (active); in assay [13], 30.7 µM (active); in assay [15] it was 29.5 µM (active); in [16], 35.7 µM (active); in assay [17], 32 µM (active). In addition, in assay [20], the AC50 is 28.1 µM (active). Further, the outcome in [2], in assay [3], in assay [9], in [12], in [14] and in assay [18] was inactive. In addition, the outcome in assay [19] was inactive.

On to `FC(F)(F)C(F)(F)C(F)(F)C(F)(F)C(F)(F)C(F)(F)C(F)(F)C(F)(F)F`, for which the result in assay [1], in [2], in assay [3], in assay [4], in [5] and in assay [6] was inactive. The result in assay [7], in assay [8], in assay [9], in assay [10], in assay [11] and in assay [12] was inactive. The outcome in [13], in assay [14], in assay [15], in assay [16], in assay [17] and in assay [18] was inactive. Further, the outcome in assay [19] and in [20] was inactive.

`C=C(C)C(=O)OCC(F)(F)C(F)(F)C(F)(F)F`: the outcome in assay [1], in [2], in assay [3], in assay [4], in [5] and in [6] was inactive. In addition, the outcome in assay [7], in [8], in assay [9], in assay [10], in [11] and in [12] was inactive. Further, the result in [13], in assay [14], in assay [15], in assay [16], in assay [17] and in [18] was inactive. The outcome in assay [19] and in assay [20] was inactive.

For the compound `FC(F)(F)C(F)(F)C(F)(F)N(C(F)(F)C(F)(F)C(F)(F)F)C(F)(F)C(F)(F)C(F)(F)F`, the outcome in assay [1], in assay [2], in assay [3], in assay [4], in assay [5] and in assay [6] was inactive. Also, the result in assay [7], in [8], in assay [9], in assay [10], in [11] and in assay [12] was inactive. Further, the outcome in assay [13], in assay [14], in [15], in assay [16], in [17] and in assay [18] was inactive. For the same compound, the result in assay [19] and in [20] was inactive.
